Screening data deposited in PubChem by several laboratories.
PriA SSB inh – blocks PriA binding to SSB C-terminal tail; inhibition, % at 33 µM; AlphaScreen SSBct-PriA binding, biotinylated peptide; 430,000 compounds, 0.6% hits; in the data active means inhibition mostly above about 37%, no sharp cut-off; inactive means mostly below about 20%
Anthrax LF inh2 – anthrax lethal factor protease inhibition. P15917. 360,000 compounds, 0.12% hits. multiplex microsphere protease cleavage assay, LF. inhibition, % at 10 µM. AID 588501
BoNT-A LC inh2 – blocks Botulinum neurotoxin A light chain protease | multiplex microsphere protease substrate cleavage, flow cytometry | inhibition, % at 10 µM | 360,000 compounds, 0.17% hits
Bead autofluor – compound fluorescence in toxin protease inhibitor counterscreen; 360,000 compounds, 3.1% hits; compound autofluorescence counterscreen, microsphere flow cytometry; active compounds read high; fluorescence intensity (concentration not given with the values); in the data active means fluorescence intensity above about 16000; inconclusive means no clear call, values can overlap the other calls
BoNT F protease – inhibitors of Botulinum neurotoxin F light chain protease | Multiplex microsphere protease cleavage assay, flow cytometry | inhibition, % at 10 µM | 360,000 compounds, 0.22% hits | AID 588497; in the data active means inhibition above about 35%, passing the limit was not always enough; inconclusive means no clear call, values can overlap the other calls
Numbers stand for hits; . = inactive; ? = inconclusive; / = not tested or not shown. Hits are enriched below; roughly 3.1% of the tested compounds scored in any of these assays. Unless noted, no stated cut-off is given here; in the data, active means inhibition above about 30%; inconclusive means no clear call, values can overlap the other calls; inactive means below that.

SMILES | PriA SSB inh | Anthrax LF inh2 | BoNT-A LC inh2 | Bead autofluor | BoNT F protease
COc1ccccc1NC(=O)c1ccc2nc(-c3ccccc3)c(-c3ccccc3)nc2c1 | . | . | ? | 20872 | .
CCOC(=O)n1c(SCC(N)=O)nc2ccccc21 | . | . | . | . | .
Cc1nnsc1C(=O)NCCCn1ccnc1-c1ccccc1 | . | / | / | / | /
CCOc1ccccc1C(=O)N1CCC(Cn2nc(C)cc2C)CC1 | . | / | / | / | /
CCCCNc1oc(-c2ccc(OC)cc2)nc1S(=O)(=O)c1ccccc1 | . | . | . | 21088 | .
O=C1c2cccc3cccc(c23)C(=O)N1CC1CCN(CC(O)COc2ccc3c(c2)OCO3)CC1 (stereo unspecified) | . | / | / | / | /
CCOC(=O)c1cc(C(C)=O)n2ccccc12 | . | . | . | . | .
CCc1nc(SCC(=O)NNC(=O)C2CCCCC2)c2ccccc2n1 | . | . | ? | 21748 | .
CCS(=O)(=O)C1CN(C(=O)c2ccc(-c3ccc(Cl)c(Cl)c3)cc2)C1 | . | / | / | / | /
COc1ccc(OC)c(S(=O)(=O)NCCC23CC4CC(CC(C4)C2)C3)c1 | . | / | / | / | /
C=CCn1c(SCc2nc3ccccc3[nH]2)nnc1-c1ccccn1 | . | . | ? | 18300 | .
Cc1ccccc1CC(=O)N(CCN(C)C)CC1CCCN(Cc2ccccc2F)C1 (stereo unspecified) | . | . | . | . | .
O=C(Cc1ccc(F)cc1)Nc1ccc2c(c1)N(C(=O)C1CCCO1)CC2 (stereo unspecified) | . | / | / | / | /
Cc1ccc(C)c(C(O)=C2C(=O)C(=O)N(CCN3CCOCC3)C2c2ccccc2F)c1 (stereo unspecified) | 48 | / | / | / | /
Cn1c(C(=O)N2CCN(c3cccc(C(F)(F)F)c3)CC2)cc2sccc21 | . | . | . | 21909 | .
Cc1ccc2nc(/C(C#N)=C\c3cc(C)n(-c4cccc([N+](=O)[O-])c4)c3C)[nH]c2c1 | . | . | ? | 16239 | .
Cc1cccc(-c2nnc(NC(=O)c3ccc(Cl)cc3)o2)c1 | . | . | . | 16877 | .
COc1ccc(CNC(=O)N2CC(S(=O)(=O)C3CCCCC3)C2)cc1OC | . | / | / | / | /
O=C(CSc1nnc(SCC(=O)NCc2ccc3c(c2)OCO3)s1)NCc1ccc2c(c1)OCO2 | . | . | . | . | .
O=C(NCCCn1ccnc1)C(=O)NCC1OCCCN1S(=O)(=O)c1ccccc1 (stereo unspecified) | . | . | . | . | .
Cc1ccc(CNc2nc(N)c([N+](=O)[O-])c(Nc3cccc(F)c3)n2)cc1 | . | . | . | . | .
CCOC(=O)N1CCN(C(=O)c2ccc3c(=O)n(Cc4ccc(Cl)cc4)c(=S)[nH]c3c2)CC1 | . | . | . | 19158 | .
O=[N+]([O-])c1cccc(/C=C/c2nc(C=Nc3ccc4ccccc4c3)c(O)o2)c1 | . | . | . | 17170 | .
Cc1cccc(NC(=S)NN=Cc2ccc([N+](=O)[O-])s2)c1 | 39.0 | / | / | / | /
Cc1nn(Cc2c(F)c(F)c(F)c(F)c2F)c(C)c1NC(=O)c1cccc(COc2ccccc2Cl)c1 | . | . | . | 20980 | .
SMILES | PriA SSB inh | Anthrax LF inh2 | BoNT-A LC inh2 | Bead autofluor | BoNT F protease
CCC(=O)N1N=C(c2ccccc2)CC1c1ccc([N+](=O)[O-])cc1 (stereo unspecified) | . | . | . | . | .
CC(=O)Nc1ccc(NC2=Nc3ccccc3N3C2=Nc2c(c(C)nn2-c2ccccc2)C3c2ccccc2)cc1 (stereo unspecified) | . | 68 | 147 | . | .
CC(=O)Nc1cccc(C(=O)/C=C/c2ccco2)c1 | . | . | ? | 22380 | .
O=CN(Cc1ccco1)C1(C(=O)NC2CCCCC2)CCCCC1 | . | . | ? | 22071 | .
CCCN1CCCc2cc(CCNS(=O)(=O)c3ccc(NC(C)=O)cc3C)ccc21 | 70.0 | / | / | / | /
Cc1ccccc1C(=O)NNC1=NCCC1 | . | . | . | 17045 | .
C=CCn1c(O)c(C(C)=NCCc2ccccc2)c(=O)[nH]c1=O | . | . | . | . | .
Cn1nc(N2CCC(C(=O)Nc3ncccn3)CC2)ccc1=O | . | / | / | / | /
COCCn1cc(C(=O)N2CCC3(CC2)OCCO3)c2c3ccccc3n(C)c2c1=O | . | . | . | . | .
O=C(c1ccc2ccccc2c1)N(Cc1cccnc1)c1nc2c(Cl)cccc2s1 | . | / | / | / | /
Cc1cc(NC(=O)c2cnn3c(C(F)F)cc(-c4ccccc4)nc23)no1 | . | . | ? | 22272 | .
CC1CCN(S(=O)(=O)c2ccc3c(c2)CCN3C(=O)CCC(=O)O)CC1 | . | . | . | 21818 | .
CC(=NCCN1CCOCC1)c1c(O)n(C2CCCCC2)c(=O)[nH]c1=O | . | . | . | 24874 | .
O=C(Nc1nc2ccccc2s1)c1ncc(-c2ccc(F)cc2)o1 | . | / | / | / | /
Cc1ccnc2nc(C(=O)Nc3nc(-c4ccccn4)cs3)nn12 | 71.8 | . | . | . | .
Cc1csc(NC(=O)[C@H](Cl)c2ccccc2)n1 | . | / | / | / | /
O=C(Nc1nc(-c2ccccn2)cs1)c1ccc(F)cc1 | 106.9 | / | / | / | /
OCCN1CCN(C(=S)c2ccc(Br)cc2)CC1 | . | . | ? | 21663 | .
CC(C)(C)OC(=O)N1CCN(CC(N)=S)CC1 | . | / | / | / | /
O=C(Cc1cc(=O)[nH]c(SCc2cccc(Cl)c2)n1)Nc1nccs1 | . | / | / | / | /
COc1cc(S(=O)(=O)Nc2ccccc2C)ccc1Cl | . | . | . | . | .
CC1CCCCN1C(=O)c1ccc(C(=O)N2CCCCC2C)cc1 (stereo unspecified) | . | . | . | 21133 | .
O=C(Cc1csc(NC(=O)c2ccc3c(c2)OCO3)n1)Nc1nc2c(s1)CCCC2 | . | / | / | / | /
Cc1ccnc(Nc2ccc(N3CCN(C(=O)c4ccc(C(F)(F)F)cc4)CC3)nn2)c1 | . | / | / | / | /
CCC(C(=O)NC1CCCC1)N(C(=O)Cn1nnc(-c2ccc(C)o2)n1)c1cnc2ccccc2c1 (stereo unspecified) | . | . | . | 26220 | .
SMILES | PriA SSB inh | Anthrax LF inh2 | BoNT-A LC inh2 | Bead autofluor | BoNT F protease
CC(C)Nc1nc(C#N)nc(NC(C)C)n1 | 42 | . | . | . | .
Cn1cccc1[C@H](CNC(=O)C(=O)NCc1ccccc1Cl)N1CCOCC1 | . | / | / | / | /
CCCNC(=O)Cc1ccsc1 | . | . | . | 21829 | .
CCCCN(c1ccccc1)S(=O)(=O)c1ccc2c(c1)CCN2C(=O)CCC(=O)O | . | . | . | 22207 | .
COc1ccc(N=C2S/C(=C\c3ccc(OCC(=O)O)cc3)C(=O)N2CCc2c[nH]c3ccccc23)cc1 | 50.6 | . | . | . | .
c1coc(CN(Cc2ccco2)c2ncnc3c2oc2ccccc23)c1 | . | . | . | 19845 | .
COc1ccc(OC)c(NC(=S)Nc2ncccc2C)c1 | 104.9 | / | / | / | /
CC1(C)CC(=O)c2sc(NC(=O)CSc3ccc(Cl)cc3)nc2C1 | . | / | / | / | /
CN1CCc2c(c(N3CCCCC3)nc3n[nH]c(N)c23)C1 | . | . | ? | 20525 | .
CC(C)Cn1c(SCc2nc3ccccc3c(=O)[nH]2)nc2ccccc2c1=O | . | . | . | 19467 | .
CC(Oc1ccc(F)cc1)C(=O)Nc1nc(-c2ccccn2)cs1 (stereo unspecified) | 57.3 | / | / | / | /
Cc1ccc(NC(=O)CSc2nc3c(sc(=S)n3-c3ccccc3C)c(=O)[nH]2)cc1F | . | / | / | / | /
O=c1oc2ccccc2cc1-c1nc(-c2ccc(C3CCCCC3)cc2)cs1 | . | / | / | / | /
Cc1ccc(-c2nnn(CC(=O)N(CC(=O)NC3CCCC3)c3cnc4ccccc4c3)n2)o1 | . | . | . | 20315 | .
CCC(CO)Nc1ccc([N+](=O)[O-])c2cccnc12 (stereo unspecified) | . | . | . | 22808 | .
Cc1nc(-n2cccc2)sc1C(=O)N1CCCC[C@H](c2ccc(F)cc2)C1 | . | / | / | / | /
COc1ccc(CCNC(=O)Cn2cnc3c(cnn3-c3ccccc3Cl)c2=O)cc1OC | . | . | . | 21068 | .
O=c1[nH]c(SCc2ccccn2)nc2c1cnn2-c1cccc(Cl)c1 | . | / | / | / | /
CC(C)CCNC(=O)CSc1nc2ccsc2c(=O)n1NC(=O)c1ccccc1 | . | . | . | 21825 | .
O=C(CSc1nnc(C2COc3ccccc3O2)o1)NCc1ccco1 (stereo unspecified) | . | / | / | / | /
